# BoNT A protease: inhibitors of Botulinum neurotoxin A light chain protease; actives 0.17% (n = 360,000); inhibition, % at 10 µM; multiplex microsphere protease substrate cleavage, flow cytometry; AID 588499; note: plate controls were buffer without enzyme for full effect and enzyme alone for no effect
# Anthrax LF prot: anthrax lethal factor protease inhibition. inhibition, % at 10 µM. AID 588501. P15917. multiplex microsphere protease cleavage assay, LF. actives 0.12% (n = 360,000); note: plate controls were buffer without enzyme for full effect and enzyme alone for no effect
# Target sequence (P15917 whole entry, looked up): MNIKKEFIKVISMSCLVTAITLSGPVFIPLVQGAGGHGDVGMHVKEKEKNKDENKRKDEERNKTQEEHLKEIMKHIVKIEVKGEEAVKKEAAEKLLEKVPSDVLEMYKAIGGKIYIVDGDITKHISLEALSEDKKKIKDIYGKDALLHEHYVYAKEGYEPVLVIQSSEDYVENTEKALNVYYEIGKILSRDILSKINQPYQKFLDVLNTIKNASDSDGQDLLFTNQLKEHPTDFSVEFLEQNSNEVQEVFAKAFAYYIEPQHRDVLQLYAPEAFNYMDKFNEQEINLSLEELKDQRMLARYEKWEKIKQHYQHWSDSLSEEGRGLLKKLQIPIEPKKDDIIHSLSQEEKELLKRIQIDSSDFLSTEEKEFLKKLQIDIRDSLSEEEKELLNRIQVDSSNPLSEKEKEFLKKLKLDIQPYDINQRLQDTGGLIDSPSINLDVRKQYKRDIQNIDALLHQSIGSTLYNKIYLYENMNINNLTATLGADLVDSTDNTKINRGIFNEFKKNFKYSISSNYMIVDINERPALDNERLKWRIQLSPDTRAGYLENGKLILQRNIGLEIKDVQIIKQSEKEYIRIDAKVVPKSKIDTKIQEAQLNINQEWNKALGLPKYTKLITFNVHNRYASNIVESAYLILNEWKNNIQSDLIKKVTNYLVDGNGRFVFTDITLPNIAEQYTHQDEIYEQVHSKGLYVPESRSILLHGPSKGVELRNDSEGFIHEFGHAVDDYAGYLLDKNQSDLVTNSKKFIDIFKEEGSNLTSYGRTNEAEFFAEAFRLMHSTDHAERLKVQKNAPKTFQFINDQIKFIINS
# Bead autofluor: counter-screen for toxin protease inhibitors: compound fluorescence; compound autofluorescence counterscreen, microsphere flow cytometry; active compounds read high; fluorescence intensity (concentration not given with the values); actives 3.1% (n = 360,000); AID 624483; in the data active = fluorescence intensity above about 16000; inconclusive = no clear call, values can overlap the other calls
# BoNT-F LC inh: BoNT F light chain protease inhibition; Multiplex microsphere protease cleavage assay, flow cytometry; inhibition, % at 10 µM; actives 0.22% (n = 360,000); AID 588497; in the data active = inhibition above about 35%, passing the limit was not always enough; inconclusive = no clear call, values can overlap the other calls; note: plate controls were buffer without enzyme for full effect and enzyme alone for no effect
# MazEF act: increases E. coli MazEF RNase cleavage of RNA. P0AE70. FAM/BHQ RNA-DNA oligo cleavage fluorescence, 5 h. activation, % at 20 µM. actives 0.32% (n = 350,000). AID 504720; in the data active = activation above about 50%
# * hit, by the source's call; ? = inconclusive; · = no result shown; + = active, no number. This is a sample that favours compounds with a hit; in the whole collection about 3.7% have one here. Cut-off read from the data, not from the text of the source, unless noted: active = inhibition above about 30%; inconclusive = no clear call, values can overlap the other calls; inactive = below that.
SMILES,BoNT A protease,Anthrax LF prot,Bead autofluor,BoNT-F LC inh,MazEF act
Cc1ccc(S(=O)(=O)NC(=O)Nc2ccc(F)cc2)cc1,0,-2,16339*,3,7
COc1ccc(CC(=O)NC(C)c2nnc(SCC(=O)c3ccc(OC)cc3)n2C)cc1 (stereo unspecified),-1,-2,4304,-2,9
CCOc1ccccc1-n1c(SCC(N)=O)nnc1-c1ccc(O)cc1,2,-1,19710*,4,-4
COc1ccc(S(=O)(=O)N2CCN(C(=O)CCc3c[nH]c4ccccc34)CC2)cc1,-1,-2,6001,4,0
S=c1nc(-c2ccc(Cl)cc2)[nH][nH]1,2,-16,3952,?,10
Cc1ccccc1OCCCN1CCOCC1,-3,12,3547,-21,-3
COc1ccccc1CC(=O)NCCN1CCCCC1,-2,-8,3417,-15,-2
CN1CCN(C2OC(=O)c3ccccc32)CC1 (stereo unspecified),-2,1,17143*,-3,-4
CC(C)(C)OC(=O)CNC(=O)c1[nH]cnc1C(=O)NCCCCCNC(=O)OC(C)(C)C,0,-9,4111,-1,9
COc1ccc(S(=O)(=O)N(Cc2ccccc2)c2ccccc2C(=O)N2CCOCC2)cc1,1,0,3555,5,22
CCN1C(=S)SC(=O)C1=C1C=C(C)OC(C)=C1,0,-1,?,-8,+
O=C(O)c1ccccc1CSc1nc2ccccc2[nH]1,-4,-3,4972,-9,0
CCOc1ccccc1NC(=S)NCc1ccco1,0,0,22578*,-1,2
Cn1cccc1/C=C1\CCC/C(=C\c2cccn2C)C1=O,6,1,6318,-4,863*
CCOC(=O)c1c(C)n(C)c2ccc(OCC(O)CN3CCN(C)CC3)cc12 (stereo unspecified),0,-4,5503,-10,6
Cc1cc(OCC(=O)NCC2CCC(C(=O)O)CC2)c2c(C)c(Cc3ccccc3)c(=O)oc2c1 (stereo unspecified),-1,-7,5576,-4,7
NC(=O)CSCc1cccc(Br)c1,-2,-8,3688,-26,-5
COC(=O)CN1C(=O)C2(C(C#N)=C(N)Oc3ccccc32)C2=C1CC(C)(C)CC2=O (stereo unspecified),2,-3,22010*,3,2
CCOC(=O)c1cc(CC)sc1NC(=O)c1ccc(N2CCOCC2)c([N+](=O)[O-])c1,3,0,19127*,3,-2
CN1CCc2c(sc3nc(SCC(N)=O)n(-c4ccccc4)c(=O)c23)C1,1,-8,?,3,12
CCn1c(COc2cccc(OC)c2)nnc1SCC(=O)Nc1ccccc1C(=O)OC,?,1,19252*,6,-1
CCc1c(O)nc(SCc2ccccc2)n(C(C)CC)c1=O (stereo unspecified),-1,0,21259*,-1,1
CNC(=O)[C@@H]1CCC(=O)N1,0,2,3072,-12,5
CC(C)C[C@H](N)c1nnc(SCc2ccc(Cl)cc2)o1,0,4,3623,?,4
CCOC(=O)NC1(C(F)(F)F)C(=O)N(Cc2ccccn2)C2=C1C(=O)CC(C)(C)C2 (stereo unspecified),-1,-1,16536*,-5,-9
SMILES,BoNT A protease,Anthrax LF prot,Bead autofluor,BoNT-F LC inh,MazEF act
CCC(CO)NCc1ccc(OC2CCCC2)cc1 (stereo unspecified),-3,-1,23277*,-10,7
O=C1NC(=O)C2(Cc3ccccc3N3CCCC32)C(=O)N1c1cccc(Cl)c1 (stereo unspecified),?,1,20287*,1,7
Cc1ccc(NC(=O)CSc2nc(NS(=O)(=O)c3ccc(C)cc3)cc(=O)[nH]2)cc1,?,-2,19078*,4,-1
COc1ccc(C(=O)COC(=O)c2nc3nccc(C)n3n2)cc1F,-5,0,6489,-8,2
Cc1cc(C)n(CC(=O)Nc2ccc3c(c2)OCO3)c(=O)c1C#N,·,·,·,·,2
COc1ccccc1C(=O)Nc1ccnn1C1CCN(Cc2ccc3nonc3c2)CC1,-1,-4,4662,1,-2
Cc1ccc(Nc2nc(Oc3ccc(=O)[nH]n3)nc(N(C)C)n2)cc1,0,-5,4829,-13,4
Brc1c(CSc2nncn2-c2ccccc2)nc2sccn12,3,-6,19506*,5,4
CCOc1ccc(OCC)c(NC(=O)CSc2nc3c(c(=O)n(C)c(=O)n3C)n2CC)c1,0,-2,19457*,-1,-5
COC(=O)C1CCN(S(=O)(=O)c2ccc(OC)cc2)CC1,-2,1,24359*,-4,-52
CCN(CC)S(=O)(=O)c1ccc(-c2nnc(SCC(C)=O)o2)cc1,-1,1,16485*,-5,9
CC1(C)Cc2c(sc3ncnc(N)c23)CO1,4,-8,18415*,6,0
C[C@H]1CN([C@@H](C)CO)C(=O)CCCn2cc(nn2)CO[C@@H]1CN(C)S(=O)(=O)c1ccc(Cl)cc1,0,-2,2925,2,5
COc1nc(N(C#N)CC(N)=O)nc(N2CCCC2)n1,-2,2,20491*,-3,1
Cc1ccnc(NC2(C(F)(F)F)N=C(c3ccccc3)NC2=O)c1 (stereo unspecified),3,-3,19679*,5,-6
CCN1C(=O)c2cccc3c(S(=O)(=O)N(C(C)=O)c4ccc(OC(C)=O)cc4)ccc1c23,0,2,5736,-17,2
COC(=O)CSc1nnc(-c2ccncc2)n1N,2,-3,19048*,0,5
COc1ccc(S(=O)(=O)N2CCN(C3CCCC(C)C3)CC2)cc1 (stereo unspecified),3,-12,3815,18,14
CCCN(CCC)CCNC(=O)C1c2ccccc2C(=O)N2CCc3ccccc3C12 (stereo unspecified),0,-4,3717,-6,4
CCC(=O)Nc1ccccc1C(=O)OCc1ccc(C(=O)c2ccccc2)cc1,8,-13,20219*,9,-5
c1ccc(-c2nc(NCC3CCCO3)c3oc4ccccc4c3n2)cc1 (stereo unspecified),?,-3,23676*,-1,-6
CCCCn1c(SCC(=O)NC2CCS(=O)(=O)C2)nc2cc(S(N)(=O)=O)ccc21 (stereo unspecified),0,3,3956,-3,5
Cc1cc(Cl)c2c(c1)[C@]1(C(=O)N2)[C@@H]2C(=O)N(Cc3ccccc3)C(=O)[C@@H]2[C@@H]2CCCN21,0,3,4676,-12,-1
CCCN1CN(Cc2ccco2)c2nc3ccccc3n2C1,?,1,18478*,4,0
CCC(C)Nc1c2c(nc3c(-c4ccccc4)c(C)nn13)CCC2 (stereo unspecified),-6,-3,22116*,-8,2
CCOC(=O)N1CCC(NC(=O)CCc2c(C)nc3ncnn3c2C)CC1,?,-1,22017*,1,1
CC1CCN(CCC(=O)N2CCCc3c2c(=O)oc2ccc(O)cc32)CC1,-4,-12,10817,-20,1
O=C(c1cn2ccccc2n1)N1CCCC(Nc2ccc(F)c(F)c2)C1 (stereo unspecified),-2,1,5646,-7,3
Cc1ccc(OC(C)C(=O)N2CC(=O)Nc3ccccc32)cc1 (stereo unspecified),-3,-20,3862,-2,4
C=CCn1c(CNC(=O)c2ccco2)nnc1SCC(=O)c1ccccc1,0,2,4760,0,5

# Bioassay records deposited in PubChem by several laboratories.
